Tests used:
Experiment in all cases: DAPPL (digital affinity profiling via proximity ligation, sequencing); 10 mM Tris-HCl pH 7.5, 50 mM NaCl, 1 mM DTT, 4% glycerol, room temperature, 30 min; GST-TFs on glutathione beads, 16-mer random dsDNA library, 0.1% formaldehyde crosslink after washing; high values mean tight binding
Conditions in all cases: protein: recombinant; tags: N-terminal GST; dsDNA, one strand shown
ERF = target: T1, ERF (Homo sapiens, UniProt P50548 1-548)
T1 sequence: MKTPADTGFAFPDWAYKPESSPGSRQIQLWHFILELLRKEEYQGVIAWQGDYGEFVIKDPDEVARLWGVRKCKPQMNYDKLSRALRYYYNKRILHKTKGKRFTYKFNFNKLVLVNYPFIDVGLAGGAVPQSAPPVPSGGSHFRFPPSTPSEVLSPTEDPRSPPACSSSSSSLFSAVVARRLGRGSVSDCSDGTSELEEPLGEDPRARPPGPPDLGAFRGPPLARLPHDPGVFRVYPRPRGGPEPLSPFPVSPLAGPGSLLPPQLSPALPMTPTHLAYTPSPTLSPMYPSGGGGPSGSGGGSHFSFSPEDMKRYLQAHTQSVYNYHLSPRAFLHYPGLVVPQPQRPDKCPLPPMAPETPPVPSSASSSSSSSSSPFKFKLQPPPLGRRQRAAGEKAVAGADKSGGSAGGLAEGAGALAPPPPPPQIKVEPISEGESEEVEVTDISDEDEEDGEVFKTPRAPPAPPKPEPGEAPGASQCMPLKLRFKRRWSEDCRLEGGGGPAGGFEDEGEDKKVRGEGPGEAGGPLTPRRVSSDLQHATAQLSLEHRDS
In short: (§1)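 Each value of binding signal is a hexamer's read frequency for a factor divided by the same hexamer's frequency in the tag-only sample. Barcoded, bead-captured GST fusions of human transcription factors made in yeast were pooled with that sample and incubated with 200 nmole of a random double-stranded 16-mer DNA library in Tris/NaCl/DTT/glycerol buffer at room temperature for 30 min. Washing, 0.1% formaldehyde crosslinking, proximity ligation, PCR and Illumina NextSeq500 sequencing followed.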

ETV3L = target: T2, ETV3L (Homo sapiens, UniProt Q6ZN32 1-361)
T2 sequence: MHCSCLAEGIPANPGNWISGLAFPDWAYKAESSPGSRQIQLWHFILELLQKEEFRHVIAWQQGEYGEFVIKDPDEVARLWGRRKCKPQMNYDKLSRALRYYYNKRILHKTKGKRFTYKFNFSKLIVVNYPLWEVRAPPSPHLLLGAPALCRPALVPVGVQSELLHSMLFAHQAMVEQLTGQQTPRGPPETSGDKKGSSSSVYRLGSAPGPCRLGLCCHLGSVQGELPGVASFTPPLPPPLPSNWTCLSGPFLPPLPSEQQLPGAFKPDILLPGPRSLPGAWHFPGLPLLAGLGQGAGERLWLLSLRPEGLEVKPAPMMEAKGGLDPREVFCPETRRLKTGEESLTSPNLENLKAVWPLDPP
In short: as §1

ETV7 = target: T3, ETV7 (Homo sapiens, UniProt Q9Y603 1-341)
T3 sequence: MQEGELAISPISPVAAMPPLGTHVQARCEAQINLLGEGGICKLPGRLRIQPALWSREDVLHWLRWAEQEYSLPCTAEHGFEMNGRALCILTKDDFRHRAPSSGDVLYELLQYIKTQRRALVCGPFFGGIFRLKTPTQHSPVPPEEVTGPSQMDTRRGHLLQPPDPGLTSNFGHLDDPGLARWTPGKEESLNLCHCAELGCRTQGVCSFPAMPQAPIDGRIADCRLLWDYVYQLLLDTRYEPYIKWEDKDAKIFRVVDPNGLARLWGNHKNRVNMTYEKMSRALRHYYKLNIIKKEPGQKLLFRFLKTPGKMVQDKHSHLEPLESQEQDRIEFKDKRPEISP
In short: as §1

ETV3 = target: T4, ETV3 (Homo sapiens, UniProt P41162-2 1-143)
T4 sequence: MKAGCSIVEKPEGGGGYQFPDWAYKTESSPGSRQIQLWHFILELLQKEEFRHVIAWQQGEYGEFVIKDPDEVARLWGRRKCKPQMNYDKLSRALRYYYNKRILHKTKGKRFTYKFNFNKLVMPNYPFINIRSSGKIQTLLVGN
In short: as §1

ETV6 = ETV6 (Homo sapiens, UniProt P41212 1-452)
Sequence of ETV6 (P41212 whole entry): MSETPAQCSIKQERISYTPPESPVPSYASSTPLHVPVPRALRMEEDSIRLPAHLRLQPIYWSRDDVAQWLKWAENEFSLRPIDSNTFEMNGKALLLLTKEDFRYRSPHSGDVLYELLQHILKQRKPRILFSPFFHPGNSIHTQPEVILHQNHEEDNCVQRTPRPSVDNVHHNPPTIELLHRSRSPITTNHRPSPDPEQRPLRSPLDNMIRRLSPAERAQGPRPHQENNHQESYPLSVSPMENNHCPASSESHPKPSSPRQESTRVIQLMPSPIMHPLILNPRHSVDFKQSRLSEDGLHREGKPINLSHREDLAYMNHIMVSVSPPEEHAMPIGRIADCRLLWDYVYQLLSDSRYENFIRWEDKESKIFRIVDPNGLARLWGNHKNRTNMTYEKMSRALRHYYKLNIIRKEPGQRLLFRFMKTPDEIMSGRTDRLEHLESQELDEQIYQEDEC
In short: as §1

ETS2 = target: T5, ETS2 (Homo sapiens, UniProt P15036 1-469)
T5 sequence: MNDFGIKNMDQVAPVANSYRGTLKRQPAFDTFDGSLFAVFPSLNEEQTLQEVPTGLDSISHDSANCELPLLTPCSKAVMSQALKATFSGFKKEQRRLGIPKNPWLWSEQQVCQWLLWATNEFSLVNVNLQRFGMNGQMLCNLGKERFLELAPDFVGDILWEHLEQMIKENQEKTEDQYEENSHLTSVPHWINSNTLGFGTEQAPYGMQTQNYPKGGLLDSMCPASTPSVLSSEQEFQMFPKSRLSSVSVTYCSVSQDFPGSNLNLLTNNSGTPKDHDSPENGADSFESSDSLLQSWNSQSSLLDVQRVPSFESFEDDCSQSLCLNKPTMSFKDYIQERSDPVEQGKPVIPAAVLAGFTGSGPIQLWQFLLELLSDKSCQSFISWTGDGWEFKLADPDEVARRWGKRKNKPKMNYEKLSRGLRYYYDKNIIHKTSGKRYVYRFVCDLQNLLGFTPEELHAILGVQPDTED
In short: as §1

ELF5 = target: T6, ELF5 (Homo sapiens, UniProt Q9UKW6-2 1-255)
T6 sequence: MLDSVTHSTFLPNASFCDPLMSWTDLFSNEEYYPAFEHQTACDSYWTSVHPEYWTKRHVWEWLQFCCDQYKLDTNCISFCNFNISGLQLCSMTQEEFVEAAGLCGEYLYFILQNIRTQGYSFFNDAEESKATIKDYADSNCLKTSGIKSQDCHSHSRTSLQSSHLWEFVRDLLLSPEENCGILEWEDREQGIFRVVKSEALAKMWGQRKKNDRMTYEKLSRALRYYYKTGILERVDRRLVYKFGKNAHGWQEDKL
In short: as §1

With GCCGAT the binding signal (ERF) was 1.13 fold enrichment (6-mer frequency, TF over GST control), the binding signal (ETV3L) was 1.07 fold enrichment (6-mer frequency, TF over GST control) and the binding signal (ETV7) was 1.12 fold enrichment (6-mer frequency, TF over GST control). For the same sequence, the binding signal (ETV3) was 1.18 fold enrichment (6-mer frequency, TF over GST control) and the binding signal (ETV6) was 1.2 fold enrichment (6-mer frequency, TF over GST control).
For AGATAA, the binding signal (ERF) was 1.02 fold enrichment (6-mer frequency, TF over GST control), the binding signal (ETV3L) was 1.09 fold enrichment (6-mer frequency, TF over GST control) and the binding signal (ETS2) was 1.04 fold enrichment (6-mer frequency, TF over GST control). For the same sequence, the binding signal (ETV6) was 1.06 fold enrichment (6-mer frequency, TF over GST control).
In the case of AACCCA, the binding signal (ERF) is reported as 1.1 fold enrichment (6-mer frequency, TF over GST control), the binding signal (ETV3L) is reported as 1.06 fold enrichment (6-mer frequency, TF over GST control) and the binding signal (ETS2) is reported as 1.04 fold enrichment (6-mer frequency, TF over GST control). For the same sequence, the binding signal (ETV7) was 1.14 fold enrichment (6-mer frequency, TF over GST control), the binding signal (ELF5) was 1.05 fold enrichment (6-mer frequency, TF over GST control) and the binding signal (ETV6) was 1.09 fold enrichment (6-mer frequency, TF over GST control).
With AAAGCT the binding signal (ERF) was 1.02 fold enrichment (6-mer frequency, TF over GST control), the binding signal (ETV3L) was 1.01 fold enrichment (6-mer frequency, TF over GST control) and the binding signal (ETS2) was 1.03 fold enrichment (6-mer frequency, TF over GST control). The binding signal (ETV7) was 1.03 fold enrichment (6-mer frequency, TF over GST control), the binding signal (ELF5) was 1.01 fold enrichment (6-mer frequency, TF over GST control) and the binding signal (ETV3) was 1.04 fold enrichment (6-mer frequency, TF over GST control). For the same sequence, the binding signal (ETV6) was 1.09 fold enrichment (6-mer frequency, TF over GST control).
TAGCTG was tested, and the binding signal (ERF) was 1.16 fold enrichment (6-mer frequency, TF over GST control), the binding signal (ETV3L) was 1.14 fold enrichment (6-mer frequency, TF over GST control) and the binding signal (ETS2) was 1.04 fold enrichment (6-mer frequency, TF over GST control). The binding signal (ETV7) was 1.15 fold enrichment (6-mer frequency, TF over GST control), the binding signal (ELF5) was 1.13 fold enrichment (6-mer frequency, TF over GST control) and the binding signal (ETV3) was 1.23 fold enrichment (6-mer frequency, TF over GST control). The binding signal (ETV6) was 1.2 fold enrichment (6-mer frequency, TF over GST control).
In the case of ATAAAG, the binding signal (ERF) is reported as 1.02 fold enrichment (6-mer frequency, TF over GST control), the binding signal (ETV3L) is reported as 1.01 fold enrichment (6-mer frequency, TF over GST control) and the binding signal (ETS2) is reported as 1 fold enrichment (6-mer frequency, TF over GST control). The binding signal (ETV7) was 1.09 fold enrichment (6-mer frequency, TF over GST control), the binding signal (ELF5) was 1.03 fold enrichment (6-mer frequency, TF over GST control) and the binding signal (ETV3) was 1.05 fold enrichment (6-mer frequency, TF over GST control). For the same sequence, the binding signal (ETV6) was 1.03 fold enrichment (6-mer frequency, TF over GST control).
In the case of CGATGA, the binding signal (ERF) is reported as 1.14 fold enrichment (6-mer frequency, TF over GST control), the binding signal (ETV3L) is reported as 1.12 fold enrichment (6-mer frequency, TF over GST control) and the binding signal (ETV7) is reported as 1.13 fold enrichment (6-mer frequency, TF over GST control). The binding signal (ELF5) was 1.01 fold enrichment (6-mer frequency, TF over GST control).
AAGCCC was tested, and the binding signal (ERF) was 1.11 fold enrichment (6-mer frequency, TF over GST control), the binding signal (ETV3L) was 1.07 fold enrichment (6-mer frequency, TF over GST control) and the binding signal (ETV7) was 1.01 fold enrichment (6-mer frequency, TF over GST control). The binding signal (ELF5) was 1.02 fold enrichment (6-mer frequency, TF over GST control), the binding signal (ETV3) was 1.1 fold enrichment (6-mer frequency, TF over GST control) and the binding signal (ETV6) was 1.03 fold enrichment (6-mer frequency, TF over GST control).
With TGCGCG the binding signal (ERF) was 1.24 fold enrichment (6-mer frequency, TF over GST control), the binding signal (ETV3L) was 1.02 fold enrichment (6-mer frequency, TF over GST control) and the binding signal (ETV7) was 1.23 fold enrichment (6-mer frequency, TF over GST control). The binding signal (ELF5) was 1.01 fold enrichment (6-mer frequency, TF over GST control), the binding signal (ETV3) was 1.03 fold enrichment (6-mer frequency, TF over GST control) and the binding signal (ETV6) was 1.14 fold enrichment (6-mer frequency, TF over GST control).
AACAGC was tested, and the binding signal (ERF) was 1.15 fold enrichment (6-mer frequency, TF over GST control), the binding signal (ETV3L) was 1.05 fold enrichment (6-mer frequency, TF over GST control) and the binding signal (ETS2) was 1.08 fold enrichment (6-mer frequency, TF over GST control). The binding signal (ETV7) was 1.21 fold enrichment (6-mer frequency, TF over GST control), the binding signal (ELF5) was 1.09 fold enrichment (6-mer frequency, TF over GST control) and the binding signal (ETV3) was 1.13 fold enrichment (6-mer frequency, TF over GST control). For the same sequence, the binding signal (ETV6) was 1.1 fold enrichment (6-mer frequency, TF over GST control).
AGCCTA was tested, and the binding signal (ERF) was 1.12 fold enrichment (6-mer frequency, TF over GST control), the binding signal (ETV3L) was 1.09 fold enrichment (6-mer frequency, TF over GST control) and the binding signal (ETS2) was 1.04 fold enrichment (6-mer frequency, TF over GST control). The binding signal (ETV7) was 1.13 fold enrichment (6-mer frequency, TF over GST control) and the binding signal (ETV3) was 1.1 fold enrichment (6-mer frequency, TF over GST control).
With AGCCCC the binding signal (ERF) was 1.03 fold enrichment (6-mer frequency, TF over GST control), the binding signal (ETV3L) was 1.07 fold enrichment (6-mer frequency, TF over GST control) and the binding signal (ETS2) was 1.09 fold enrichment (6-mer frequency, TF over GST control). For the same sequence, the binding signal (ELF5) was 1.01 fold enrichment (6-mer frequency, TF over GST control), the binding signal (ETV3) was 1.11 fold enrichment (6-mer frequency, TF over GST control) and the binding signal (ETV6) was 1.12 fold enrichment (6-mer frequency, TF over GST control).
